Source: PubChem BioAssay (NMMLSC)
This is a sample that favours compounds with a hit; in the whole collection about 1.2% have one here.
RPL19A TOR yeast = alters RPL19A-GFP fluorescence in TOR pathway yeast screen. actives 0.3% (n = 330,000). S. cerevisiae RPL19A-GFP strain, flow cytometry, 3 h; stronger effect = lower value. percent response vs DMSO, % at 10 µM. AID 2025;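 active = percent response vs DMSO below 50%; inconclusive = fewer than 70 events counted for the yeast strain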;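 also: median channel GFP fluorescence of the barcoded RPL19A-GFP strain; ratio of sample median GFP to plate DMSO average so 100% = DMSO; lower means less RPL19A-GFP as with rapamycin TOR inhibition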
Pemphigus Ab inh = inhibitors of pemphigus antibody binding to human desmoglein-3. P32926. DSG3-coupled beads, scFv-anti-DSG3-GFP binding, flow cytometry; stronger effect = lower value. binding (percent of control), % at 10 µM. actives 0.48% (n = 310,000). AID 588358;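 active = binding more than 3 SD below its plate's average and above zero; inconclusive = below that plate limit but binding exactly zero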;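 also: hits lower antibody fragment binding to DSG3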
CIT2-GFP yeast = alters CIT2-GFP fluorescence in TOR pathway yeast screen | GFP response vs DMSO, % at 10 µM | AID 2029 | S. cerevisiae CIT2-GFP strain, flow cytometry, 3 h; 100 means same as DMSO wells | actives 0.065% (n = 320,000);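 active = GFP response relative to DMSO above a set limit, near the screen mean plus 3 SD, cut at about 150% in these data; inconclusive = Fewer than 70 cells measured for a yeast strain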;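 also: ratio of well median GFP fluorescence to mean of DMSO wells on the plate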
LAP4-GFP MLPCN = yeast TOR pathway LAP4-GFP modulation | S. cerevisiae LAP4-GFP multiplex, flow cytometry GFP, 3 h; median GFP as percent of DMSO wells | AID 2023 | GFP response vs DMSO, % at 10 µM | actives 0.34% (n = 320,000);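 active = GFP response vs DMSO above a set limit, about the screen mean plus 3 SD, cut at about 150% in these data; inconclusive = under 70 cell events counted for the yeast strain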
AGP1-GFP MLPCN = modulators of TOR pathway AGP1-GFP in S. cerevisiae. actives 0.02% (n = 320,000). S. cerevisiae AGP1-GFP multiplex flow cytometry, 3 h; GFP as percent of DMSO wells. GFP response vs DMSO, % at 10 µM. AID 2066;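 active = GFP response relative to DMSO above a set limit, near screen average plus 3 SD, cut at about 150% in these data; inconclusive = fewer than 70 cells counted for the yeast strain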;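 also: median GFP channel fluorescence of the gated AGP1 strain per well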
MEP2 TOR yeast = modulators of TOR pathway MEP2-GFP in S. cerevisiae; S. cerevisiae MEP2-GFP strain, flow cytometry GFP, 3 h; 100% = DMSO control level; GFP response vs DMSO, % at 10 µM; actives 0.51% (n = 330,000); AID 2016;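 active = GFP response versus DMSO above a set limit, roughly screen mean plus 3 SD, cut at about 180% in these data; inconclusive = fewer than 70 cells counted for a yeast strain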;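 also: median GFP fluorescence of the barcode-gated MEP2-GFP cells per well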
Active calls of the source: *; ? = inconclusive; . = no result given; + = active, no number; [ ] = another dose, or the depositor's remark.

SMILES	RPL19A TOR yeast	Pemphigus Ab inh	CIT2-GFP yeast	LAP4-GFP MLPCN	AGP1-GFP MLPCN	MEP2 TOR yeast
C/C(=N\NC(=S)NCCc1ccccc1)c1cccs1	94	99	85	97	87	101
Nc1c(C(=O)c2ccccc2)oc2ccc([N+](=O)[O-])cc12	109	60*	107	97	100	110
CCN(CC)CCOC(=O)c1ccc(NC(=S)NC(=O)/C=C/c2ccco2)cc1	92	.	85	104	96	95
Cc1cc(C)c(S(=O)(=O)N2CCN(C(=O)C(C)Cn3nc(C)nc3C)CC2)c(C)c1 (configuration not stated)	105	112	102	100	102	107
Cc1cc(NC2CCCCC2)nc(NCc2ccccc2)n1	111	102	115	103	108	114
CCOC(=O)c1c[nH]c2c(Cl)c(Cl)ccc2c1=O	101	86*	.	96	99	99
C/C(=N\Nc1ccc(S(=O)(=O)Nc2ccccc2)cc1[N+](=O)[O-])c1ccc(N2CCOCC2)cc1	97	76*	101	98	99	97
Cc1onc(-c2ccccc2)c1C(=O)NC(=S)NNC(=O)c1ccncc1	101	96	109	91	97	84
CCc1cc(=O)oc2cc(C)c(CN3CCCC(C)C3)c(O)c12 (configuration not stated)	97	100	95	102	102	99
O=S(=O)(c1cccc(S(=O)(=O)N2CCOCC2)c1)N1CCCCC1	40*[may fluoresce violet]	97	?	84	?	279*[may fluoresce violet]
C/C(=N\NC(=O)CSc1nc(C)cc(C)n1)c1cccc([N+](=O)[O-])c1	102	66*	98	93	100	104
COc1cc(/C=N/N(C)C)cc(Br)c1O	40*[may fluoresce violet]	104	?	73	?	461*[may fluoresce violet]
COc1ccccc1NS(=O)(=O)c1cc(C(=O)N2CCCC2)ccc1F	.	109	.	.	.	.
CCCCC(CCC(=O)NNC(=O)Cc1ccccc1)C(=O)O (configuration not stated)	98	117	93	92	97	90
COc1ccccc1NS(=O)(=O)c1cccc(NC(=O)c2cc3ccccc3oc2=O)c1	99	78*	100	100	91	90
CC(NCc1ccc(S(N)(=O)=O)cc1)C(=O)Nc1ccc([N+](=O)[O-])cc1Cl (configuration not stated)	102	98	97	94	96	100
CSc1ccccc1OCc1cc(C(=O)NCc2csc(C(C)C)n2)no1	100	.	97	99	94	103
COc1ccc(C2(c3ccc(OC)cc3)NC(=O)N(CC(=O)Nc3ccc(N4CCOCC4)cc3)C2=O)cc1	89	3.0*	86	92	91	94
C[C@H](CO)N1C[C@H](C)[C@H](CN(C)Cc2cncnc2)Oc2ncc(C#CC3(O)CCCC3)cc2C1=O	.	93	.	.	.	.
NC(=O)c1cccc(NC(=O)CCCCC(=O)Nc2cccc(C(N)=O)c2)c1	23*[may fluoresce violet]	93	?	77	?	645*[may fluoresce violet]
O=C1OC(COc2ccc(Br)cc2)CN1c1ccccc1 (configuration not stated)	97	81*	100	115	106	96
CC(CCc1ccccc1)NC(=O)c1nnc(Cc2ccc(Cl)cc2)o1 (configuration not stated)	98	-13*	88	103	96	94
O=C(O)c1cccc(S(=O)(=O)Nc2ccccc2C(=O)NCCc2ccccc2)c1	101	17*	100	86	94	104
NS(=O)(=O)c1ccc(N/C=C/C(=O)c2ccc(Br)cc2)cc1	78	93*	?	95	14	169
O=C(Cc1c[nH]c2ccccc12)NC1(C(=O)NC2CCCC2)CCCCC1	104	.	98	99	104	100
SMILES	RPL19A TOR yeast	Pemphigus Ab inh	CIT2-GFP yeast	LAP4-GFP MLPCN	AGP1-GFP MLPCN	MEP2 TOR yeast
Cc1ccc(S(=O)(=O)N2CCOCC2)cc1C(=O)NCc1ccccn1	99	110	105	99	100	97
Cc1nn(-c2ccccc2)c(C)c1/C=N/NC(=O)c1cc(-c2ccc(Br)s2)[nH]n1	101	84*	104	98	100	100
COC(=O)c1c(C)[nH]c(C(=O)OC(C)C(=O)NC2CCCCC2C)c1C (configuration not stated)	.	103	.	.	.	.
Cc1cccc(C)c1NC(=O)C1CCCNC1 (configuration not stated)	20*[may fluoresce violet]	.	?	129	?	253*[may fluoresce violet]
CC(C)C(=O)Nc1nc(-c2ccc3c(c2)CCN3C(=O)C2CC2)cs1	22*[may fluoresce violet]	97	?	?	?	?
Cc1ccc(S(=O)(=O)N(C)/N=C/C=C/c2ccccc2)cc1	.	102	.	.	.	.
O=C(/C(=C/c1ccccc1)n1cncn1)c1ccc(Cl)cc1Cl	98	104	70	151*	83	88
CCCCNc1ncnc2c1nnn2Cc1ccccc1Cl	100	91	102	94	92	99
CCN(CC)Cc1c(O)ccc2c(=O)c(-c3ccc4c(c3)OCCO4)coc12	38*[may fluoresce violet]	104	?	86	.	182*[may fluoresce violet]
COc1ccc(C(=O)Nc2cccnc2Sc2ccc(Cl)cc2)cc1	96	80*	88	108	102	105
CS(=O)(=O)N1CCc2cc(S(=O)(=O)NCCNS(=O)(=O)c3ccc4c(c3)CCN4S(C)(=O)=O)ccc21	97	77*	103	104	100	105
C=CCN1C(=O)C2C(C(=O)NCc3ccccc3)C3(C)C=CC2(O3)C1C(=O)NC(C)(C)C (configuration not stated)	98	.	100	109	103	106
COc1cc(C(=O)OCC(=O)N2CCCC2)cc(OC)c1OC	47*[may fluoresce violet]	112	?	93	.	324*[may fluoresce violet]
CC1(c2ccc(Cl)cc2)NC(=O)N(CC(=O)N2CCN(C(=O)c3cccs3)CC2)C1=O (configuration not stated)	.	103	.	.	.	.
CC(NC(=O)C1CCCN(C(=O)c2ccc(Cl)cc2)C1)c1cccc(C(F)(F)F)c1 (configuration not stated)	120	98	117	114	114	115
CCc1c(C)nc(N)c(C#N)c1-c1ccccc1	93	75	100	101	98	98
COCCn1c(=O)[nH]c(=O)c2c1nc(-c1ccc(-c3ccc(Cl)cc3[N+](=O)[O-])o1)n2Cc1ccccc1	102	96	99	100	105	102
Cc1ccc(Cl)cc1N1CCN(C(=O)Cc2c(C(=O)O)[nH]c3ccc(Cl)cc23)CC1	102	23*	98	111	108	112
CCN(CC)c1ccc(/C=C/c2cc(-c3ccccc3)c3ccccc3n2)cc1	30*[may fluoresce violet]	?	?	?	?	?
CCn1c(CCC(=O)Nc2nc3c(s2)CCCC3)nc2cc(S(=O)(=O)N(C)C)ccc21	37*[may fluoresce violet]	117	?	75	?	250*[may fluoresce violet]
